Structures are written as SMILES. In all, about 39,000 compounds went through this assay and about 3,300 (8.5%) were called active. For the sample, actives were picked, then their nearest neighbours and some compounds at random.

For this test, the system named is HepG2. Nature of the test: cytotoxicity call (relative viability < 0.9). As to conditions: 10 µM.
`C=CCOC[C@H]1NCCc2c1nnn2CC`: the cytotoxicity call was “inactive”. The entry for `NC[C@@H](O)c1ccsc1` is “inactive”; for `CC(C)NC(=O)c1cccc2cccc(Sc3ccccc3)c12` it is “inactive”; for `C[C@H](CO)N1C[C@H](C)[C@H](CN(C)CC2CCCCC2)OCCCC[C@H](C)Oc2ccc(NS(=O)(=O)c3ccccc3)cc2C1=O` it is “inactive”. In the case of `CN(C)CC/C=C1/c2ccccc2Sc2ccc(Cl)cc21`, the cytotoxicity call is “active”. As for `CC(C)NC(=O)Nc1cccc2c1O[C@@H](CN(C)Cc1ccc(Oc3ccccc3)cc1)[C@H](C)CN([C@H](C)CO)C2=O`, the entry is “inactive”. As to `C[C@H]1CN([C@@H](C)CO)C(=O)Cc2cc(NC(=O)CCCCCC(=O)Nc3ccccc3N)ccc2O[C@H]1CN(C)C(=O)Nc1cccc2ccccc12`, the cytotoxicity call was “inactive”.

Consider `CC(C)NC(=O)N(C)C[C@@H]1Oc2cc(-c3ccccc3F)ccc2S(=O)(=O)N([C@H](C)CO)C[C@@H]1C`, for which the cytotoxicity call was “inactive”. As for `Cc1cccc(S(=O)(=O)N2C[C@@H](O)COC[C@H]3O[C@H](CC(=O)NCc4ccncn4)CC[C@@H]32)c1`, the entry is “inactive”; as for `C[C@H](CO)N1C[C@H](C)[C@@H](CN(C)Cc2ccc(Cl)c(Cl)c2)Oc2c(NC(=O)Nc3ccc(F)cc3)cccc2C1=O`, “inactive”; as for `C/C=C/c1ccc2c(c1)O[C@H](CN(C)C(=O)c1ccc3c(c1)OCO3)[C@H](C)CN([C@@H](C)CO)S2(=O)=O`, “inactive”. As for `C[C@H](CO)N1C[C@H](C)[C@@H](CN(C)Cc2ccc(Cl)c(Cl)c2)OCCCC[C@H](C)Oc2ccc(NC(=O)Nc3ccc4c(c3)OCO4)cc2C1=O`, the entry is “inactive”; as for `C[C@@H]1CN([C@@H](C)CO)C(=O)c2cccc(NC(=O)c3nc4ccccc4s3)c2O[C@H]1CN(C)C(=O)Nc1ccc(C(F)(F)F)cc1`, “active”. Turning to `Cc1c(C)c2c(c(C)c1OC(=O)CCC(=O)O)CC[C@@](C)(CCC[C@H](C)CCC[C@H](C)CCCC(C)C)O2`, the cytotoxicity call was “inactive”. Consider `C=CC[C@@H](CC(=O)N[C@H](CO)Cc1ccccc1)C(=O)N[C@H](C)COC(=O)[C@H](CC=C)CC(=O)OC(C)(C)C`, for which the cytotoxicity call was “inactive”. Regarding `CC(C)CC#Cc1ccc2c(c1)O[C@@H](CN(C)C(=O)NC1CCCC1)[C@H](C)CN([C@@H](C)CO)S2(=O)=O`, the cytotoxicity call is “inactive”. For `C[C@H](CO)N1C[C@H](C)[C@H](CN(C)Cc2ccc(C(F)(F)F)cc2)Oc2ccc(NC(=O)Nc3cccc4ccccc34)cc2CC1=O`, the cytotoxicity call was “inactive”. As for `CCCCN(CCCC)CCCOC(=O)c1ccc(N)cc1.O=S(=O)(O)O`, the entry is “inactive”; as for `C[C@@H]1CN([C@H](C)CO)C(=O)Cc2cc(NC(=O)Nc3cccc4ccccc34)ccc2O[C@@H]1CN(C)Cc1ccncc1`, “active”. The entry for `C[C@H]1CC=CC[C@H](c2cccc(Cl)c2)NC(=O)[C@H](Cc2ccccc2)N(C)C(=O)c2ccccc2O1` is “inactive”; for `CCOc1ccc(Nc2nc3c(=O)nc[nH]c3n2[C@H]2O[C@@H](CO)[C@@H](O)[C@@H]2O)cc1` it is “inactive”; for `COc1ccc(NC(=O)N(C)C[C@@H]2OCCCC[C@@H](C)Oc3ccc(NC(=O)NC4CCCCC4)cc3C(=O)N([C@@H](C)CO)C[C@@H]2C)cc1` it is “inactive”. With `Cc1ccc(S(=O)(=O)N(C)C[C@H]2OCCCC[C@H](C)Oc3ccc(NC(=O)Nc4cccc5ccccc45)cc3C(=O)N([C@@H](C)CO)C[C@@H]2C)cc1`, the cytotoxicity call is “inactive”. For the molecule `C[C@@H]1CCCCO[C@H](CN(C)S(=O)(=O)c2ccccc2)[C@H](C)CN([C@@H](C)CO)C(=O)c2cc(NC(=O)Nc3ccc(F)cc3)ccc2O1`, the cytotoxicity call is “active”.

For `COc1ccc(C[C@H](N)C(=O)N[C@H]2[C@@H](O)[C@@H](n3cnc4c(N(C)C)ncnc43)O[C@@H]2CO)cc1`, the cytotoxicity call was “active”. As for `COc1ccc(NC(=O)Nc2ccc3c(c2)[C@H]2C[C@H](CC(=O)NCC(F)(F)F)O[C@H](CO)[C@H]2O3)cc1`, the entry is “inactive”. The entry for `C=CCOC(=O)[C@H]1[C@@H]2C(=O)O[C@@H](c3ccccc3)[C@@H](c3ccccc3)N2[C@@H](c2ccc(OCCOC(=O)[C@H]3C[C@H]4C(=O)N[C@@H](Cc5ccccc5)C(=O)N4[C@H]3c3ccc(O)cc3)cc2)[C@]12C(=O)Nc1ccccc12` is “inactive”; for `C[C@@H]1CCCCO[C@H](CN(C)C(=O)CCCN(C)C)[C@H](C)CN([C@@H](C)CO)C(=O)c2cc(NC(=O)Nc3ccc(F)cc3)ccc2O1` it is “inactive”.

In the case of `C[C@@H]1CN([C@H](C)CO)C(=O)c2cccc(NS(=O)(=O)c3cccs3)c2O[C@@H]1CN(C)S(=O)(=O)c1ccc(F)cc1`, the cytotoxicity call is “inactive”. `C[C@@H]1CN([C@H](C)CO)C(=O)Cc2cc(NS(=O)(=O)c3cccs3)ccc2O[C@H]1CN(C)Cc1ccc(Oc2ccccc2)cc1`: the cytotoxicity call is “active”. As for `C[C@@H]1CCCCO[C@@H](CN(C)CC2CCCCC2)[C@H](C)CN([C@H](C)CO)C(=O)c2cc(NC(=O)Nc3cccc4ccccc34)ccc2O1`, the entry is “active”; as for `CC(C)CCN1CCn2c(CO)nnc2C1`, “inactive”. In the case of `CO[C@@H](CN(C)C(=O)C1CCOCC1)[C@H](C)CN(C(=O)Nc1ccc(C(F)(F)F)cc1)[C@@H](C)CO`, the cytotoxicity call was “inactive”. Consider `COc1ccc(S(=O)(=O)N2C[C@@H](O)COC[C@H]3O[C@@H](CC(=O)NCCN4CCCCC4)CC[C@@H]32)cc1`, for which the cytotoxicity call is “inactive”. The entry for `COc1ccc(C(=O)NCC#N)cc1` is “inactive”; for `O=C(C[C@@H]1CC[C@H](NC(=O)CN2CCOCC2)[C@H](CO)O1)NCCc1ccccc1` it is “inactive”; for `COc1ccccc1OC[C@@H](O)COC(N)=O` it is “inactive”. The entry for `NCc1csc2c1CCCC2` is “inactive”; for `Cc1ncc([N+](=O)[O-])n1CCO` it is “inactive”; for `C[C@@H]1CCCCO[C@H](CN(C)C(=O)Nc2ccc(F)cc2)[C@H](C)CN([C@@H](C)CO)C(=O)c2cc(NC(=O)C3CCCCC3)ccc2O1` it is “inactive”. The entry for `O=C(C[C@@H]1CC[C@H](NC(=O)c2ccc(F)cc2)[C@@H](CO)O1)NCc1ccncn1` is “inactive”; for `C[C@H](CO)N1C[C@H](C)[C@@H](CN(C)C(=O)Nc2cccc3ccccc23)Oc2ccc(NC(=O)Nc3ccc4c(c3)OCO4)cc2C1=O` it is “inactive”. As for `C[C@@H]1CCCCO[C@H](CN(C)C(=O)Nc2cccc3ccccc23)[C@H](C)CN([C@H](C)CO)C(=O)c2cc(NS(=O)(=O)c3cn(C)cn3)ccc2O1`, the cytotoxicity call is “active”.

As for `C[C@@H]1CN([C@H](C)CO)S(=O)(=O)c2ccc(C#CCC3CCCC3)cc2O[C@H]1CN(C)C(=O)c1cnccn1`, the cytotoxicity call is “inactive”. The entry for `C[C@@H]1CN([C@H](C)CO)C(=O)c2cc(NC(=O)NC3CCCCC3)ccc2O[C@@H](C)CCCCO[C@@H]1CN(C)Cc1ccccc1` is “inactive”; for `C[C@@H]1CN([C@@H](C)CO)C(=O)c2cc(NC(=O)Nc3ccc(F)cc3)ccc2O[C@@H]1CN(C)Cc1ccc(Cl)c(Cl)c1` it is “active”; for `C[C@@H]1CCCCO[C@H](CN(C)S(=O)(=O)c2cn(C)cn2)[C@@H](C)CN([C@H](C)CO)C(=O)c2cc(N(C)C)ccc2O1` it is “inactive”. On to `Cc1ccc(S(=O)(=O)N(C)C[C@@H]2Oc3ccc(N(C)C)cc3CC(=O)N([C@H](C)CO)C[C@@H]2C)cc1`, for which the cytotoxicity call was “active”. The entry for `COc1ccc(NC(=O)N[C@@H]2CC[C@@H](CCNC(=O)CN3CCOCC3)O[C@@H]2CO)cc1` is “inactive”; for `Nc1ncnc2c1ncn2[C@@H]1O[C@H](CO)[C@@H](O)[C@H]1O` it is “inactive”; for `C[C@H]1CN([C@@H](C)CO)S(=O)(=O)c2ccc(-c3cccc(C#N)c3)cc2O[C@@H]1CN(C)C(=O)c1ccncc1` it is “inactive”. The entry for `Cc1ccc(S(=O)(=O)N(C)C[C@@H]2Oc3ncc(C#Cc4ccc(F)cc4)cc3C(=O)N([C@H](C)CO)C[C@@H]2C)cc1` is “inactive”; for `OCc1cc(O)c2c(O)c3c(O)cccc3c(O[C@@H]3O[C@H](CO)[C@H](O)[C@@H](O)[C@H]3O)c2c1` it is “inactive”; for `C[C@H]1CN([C@@H](C)CO)C(=O)Cc2cc(NC(=O)C3CC3)ccc2O[C@@H]1CN(C)S(=O)(=O)c1cn(C)cn1` it is “inactive”. The entry for `C[C@@H]1CN([C@@H](C)CO)C(=O)c2cccc(NC(=O)c3ccc(-c4nccs4)cc3)c2O[C@@H]1CN(C)C(=O)Nc1ccc(C(F)(F)F)cc1` is “active”.

Turning to `CNC(=O)C(=O)NCCc1c[nH]c2ccccc12`, the cytotoxicity call was “inactive”.

As for `C[C@H](CO)N1C[C@H](C)[C@H](CN(C)S(=O)(=O)c2ccc(F)cc2)Oc2ncc(C#Cc3ccc(F)cc3)cc2C1=O`, the cytotoxicity call was “active”.

Consider `COc1ccc([Si](C)(C)[C@H]2[C@H](CCO)O[C@@]3(C(=O)N(Cc4ccccc4)c4ccc(N5C(=O)c6ccccc6Oc6ccccc65)cc43)[C@@H]2C)cc1`, for which the cytotoxicity call is “active”.

Turning to `C[C@H]1CN([C@@H](C)CO)C(=O)Cc2cc(NC(=O)Cn3cnnn3)ccc2O[C@H]1CN(C)C(=O)Nc1ccc2c(c1)OCO2`, the cytotoxicity call was “inactive”.

In the case of `C[C@H]1CC/C=C\[C@H]2O[C@@]34C=CCN(c5ccc(Cl)cc5)C(=O)[C@H]3N(CCO)C(=O)[C@]4(C)[C@@H]2C(=O)O1`, the cytotoxicity call is “inactive”.

On to `C[C@H](CO)N1C[C@H](C)[C@@H](CN(C)C(=O)Nc2ccc(C(F)(F)F)cc2)Oc2ccc(NS(C)(=O)=O)cc2C1=O`, for which the cytotoxicity call was “inactive”. On to `Cc1noc(C)c1S(=O)(=O)Nc1ccc2c(c1)C(=O)N([C@H](C)CO)C[C@@H](C)[C@@H](CN(C)Cc1ccc3c(c1)OCO3)O2`, for which the cytotoxicity call was “inactive”.

Regarding `Cc1cc(C(=O)N2CCCC[C@@H]2CCOc2cccc(CN(C)Cc3cccc4cccnc34)c2)c(=O)[nH]c1C`, the cytotoxicity call is “inactive”. The entry for `COc1ccc2c(c(Br)c(C(=O)O)n2CCCOc2cccc3ccccc23)c1-c1ccccc1C` is “inactive”. As for `C[C@H](CO)N1C[C@H](C)[C@@H](CN(C)S(=O)(=O)c2cccs2)Oc2ccc(NS(=O)(=O)c3ccc(F)cc3)cc2CC1=O`, the entry is “inactive”. As for `C[C@@H]1COCCC(=O)N1`, the cytotoxicity call was “inactive”. The entry for `O=C(C[C@@H]1CC[C@H]2[C@@H](COC[C@@H](O)CN2S(=O)(=O)c2ccc(Cl)cc2)O1)N[C@@H]1CCN(Cc2ccccc2)C1` is “inactive”.

The values are drawn from the antibiotic and cytotoxicity screens of Wong et al. (2023).
